IMPase Li cell = qHTS Assay for Identifying the Cell-Membrane Permeable IMPase Inhibitors: Potentiation with Lithium | CHO-M1 cells, IP1 TR-FRET (IP-One), carbachol + lithium | Potency, µM (doses to about 59.4 µM), usual class: inhibitors | hit rate 0.35% among 210,000 | AID 1457, 2008; active = well fitted curve in the direction sought with a large enough effect; inconclusive = small, poorly fitted or top-dose-only effect, or another doubt; inactive = no such curve, though single readings can be large; an effect the other way counts as inactive or inconclusive;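 also: IP1 builds up when IMPase is blocked and the TR-FRET signal falls; nearly all actives have a fitted effect of over 50% in size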
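Test compounds were applied to CHO-M1 cells previously cultured for 16–30 h at 2000 per well. A small lithium amount accompanied them; after 30 min at 37C, IP1 was quantified by TR-FRET.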
PNC inhibitor = High Content Assay for Compounds that inhibit the Assembly of the Perinucleolar Compartment | PC3M PTB-GFP, PNC prevalence imaging, 16 h; active compounds read low | activity change (PNC), negative = inhibition, % at 10 µM | hit rate 3.1% among 140,000 | AID 2417, 2010;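 active = readout at or below -70, meaning at least 70% loss of cells showing the perinucleolar compartment, a nuclear body marking cancer cells; inconclusive = readout between -30 and a set limit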
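Read-out is percentage of cells bearing a perinucleolar compartment, from automated 20x imaging of fixed, Hoechst-stained PC3M PTB-GFP cells. Cells were seeded 4 h, then exposed 16 h to compound (23 nl of library stock) in duplicate plates.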
HPGD inh = qHTS Assay for Inhibitors of HPGD (15-Hydroxyprostaglandin Dehydrogenase) | purified HPGD, NADH fluorescence kinetic, PGE2 substrate | AID 894, 2007 | hit rate 4.3% among 150,000 | Potency, µM, usual class: inhibitors | 15-hydroxyprostaglandin dehydrogenase [NAD(+)] (Homo sapiens), P15428
Target sequence (P15428 whole entry, looked up): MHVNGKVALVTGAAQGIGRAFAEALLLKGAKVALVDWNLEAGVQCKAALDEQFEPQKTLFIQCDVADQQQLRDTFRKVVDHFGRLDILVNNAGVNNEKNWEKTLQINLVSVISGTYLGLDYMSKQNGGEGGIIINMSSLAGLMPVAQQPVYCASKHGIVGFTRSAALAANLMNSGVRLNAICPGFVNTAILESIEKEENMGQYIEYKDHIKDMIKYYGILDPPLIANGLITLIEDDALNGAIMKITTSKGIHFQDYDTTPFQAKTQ
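20 nM HPGD preincubated 15 min at room temperature with compound in 50 mM Tris-HCl pH 8, 0.01% Tween 20. Started with 1 mM NAD+ and 30 uM prostaglandin E2; NADH fluorescence (360/450 nm) read 5 times over 30-s intervals, last minus first.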
ALDH1A1 block = qHTS Assay for Inhibitors of Aldehyde Dehydrogenase 1 (ALDH1A1); Potency, µM (titrated, usually from 75.3 µM), most hits filed as inhibitors; Aldehyde dehydrogenase 1A1 (Homo sapiens), P00352; Purified ALDH1A1, NADH fluorescence, propionaldehyde substrate; hit rate 7.3% among 220,000
IMPase cell inh = qHTS Assay for Identifying the Cell-Membrane Permeable IMPase Inhibitors | Inositol monophosphatase 1 (Rattus norvegicus), P97697 | CHO-M1 cells, IP1 accumulation, HTRF TR-FRET ratio | inhibition (IP1 accumulation), % at 46.1 µM | 120,000 tested, under 10 active; active = well fitted curve in the direction sought with a large enough effect in the signal ratio, not every such curve was filed as active; inconclusive = small, poorly fitted or top-dose-only effect, or a change in a side signal; inactive = no such curve, though single readings can be large or run the other way; the % refers to the signal ratio;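 also: cells stimulated with carbachol in lithium chloride buffer; higher means more IMPase inhibition seen as more IP1 and lower FRET ratio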
Target sequence (P97697 whole entry, looked up): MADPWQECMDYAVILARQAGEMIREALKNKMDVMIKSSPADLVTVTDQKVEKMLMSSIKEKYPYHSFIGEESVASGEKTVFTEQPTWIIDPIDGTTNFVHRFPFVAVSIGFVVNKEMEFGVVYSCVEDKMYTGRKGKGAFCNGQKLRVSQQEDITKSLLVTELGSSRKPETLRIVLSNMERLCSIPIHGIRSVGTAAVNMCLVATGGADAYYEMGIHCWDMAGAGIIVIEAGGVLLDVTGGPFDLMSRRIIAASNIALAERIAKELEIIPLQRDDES
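Elevated IP1 in lysates lowers TR-FRET signal (665/620 ratio and 620 channel reported). Cells were CHO-M1, given carbachol (50 uM as added) plus 50mM LiCl, pH 7.4, 30 min, 37C; compounds titrated up to 46 uM; AC50 by Hill equation.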
12-hLO inh = qHTS Assay for Inhibitors of 12-hLO (12-human lipoxygenase); Polyunsaturated fatty acid lipoxygenase ALOX12 (Homo sapiens), P18054; purified 12-hLO, xylenol orange hydroperoxide absorbance; Potency, µM (highest dose often 57.1 µM), most hits filed as inhibitors; hit rate 0.12% among 150,000; AID 1452, 2008; active = well fitted curve in the direction sought with a large enough effect; inconclusive = small, poorly fitted or top-dose-only effect, or another doubt; inactive = no such curve, though single readings can be large; an effect the other way counts as inactive or inconclusive; also: nearly all actives have a fitted effect of over 55% in size
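Purified human 12hLO (150 nM final) was preincubated with compounds for 15 min at room temperature in 25 mM Hepes pH 7.0, 0.01% Triton X-100, then reacted with 40 uM arachidonic acid for 30 min. Hydroperoxide was detected with ferrous iron/xylenol orange.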
Numbers stand for hits; 0 = inactive; ? = inconclusive; - = not tested or not shown; [ ] = dose if it differs, or a comment. This is a sample that favours compounds with a hit; in the whole collection about 11% have one here. Unless noted, calls follow the shape of the dose curve; as a rule, active = well fitted inhibition curve with a large enough effect (not every such curve was filed as active); inconclusive = small, poorly fitted or top-dose-only effect, or another doubt; inactive = no such curve, though single readings can be large or run the other way.

SMILES	IMPase Li cell	PNC inhibitor	HPGD inh	ALDH1A1 block	IMPase cell inh	12-hLO inh
O=C(CSc1nc2ccccc2c(=O)[nH]1)c1ccccc1	?	0	13µM	?	?	0
Cc1ccc(C(=O)c2oc3ccccc3c2NC(=O)COc2ccccc2C)cc1	-	-	-	-	0	-
COc1cc(Br)cc2cc(C(=O)N3CCCCC3C)c(=O)oc12 (stereo unspecified)	0	0	13µM	?	0	0
COc1ccc(NC(=O)CN2CCC(C(N)=O)(N3CCCCC3)CC2)cc1	0	0	0	0	0	0
COc1ccc(Nc2nnc(SCc3cc(=O)n4ccsc4n3)s2)cc1	0	?	32µM	14µM	0	0
CCC(=O)NC(=S)NNC(=O)c1ccccc1[N+](=O)[O-]	0	-	-	10µM	-	-
Oc1ccc(Br)cc1C=Nc1ccc2c3c(cccc13)CC2	0	-98.5	?	?	-	0
CCOc1ccc(C(=S)NC2CCCCC2)cc1OC	0	0	20µM	39.8µM	0	0
COc1c(Br)cc(Br)cc1/C=C1/C(=O)N=C(N)N1C	0	-	-	0	-	-
CCN(CC)S(=O)(=O)c1ccc(N2CCCC2)c(NS(=O)(=O)c2ccc(F)cc2)c1	0	?	0	0.631µM	-	0
O=C(CCCn1c(SCC(=O)NC2CCCCC2)nc2ccccc2c1=O)NCC1CCCO1 (stereo unspecified)	0	0	?	?	?	0
O=C(Nc1cc(-c2nc3ccccc3o2)ccc1Cl)c1ccc(Br)o1	-	-	-	-	0	-
COC(=O)N1CCC[C@@]2(CCN(c3ncccn3)C2)C1	0	-	0	0	-	0
Cc1ccccc1NC(=O)c1cc(N)ccc1N1CCCCC1	0	?	0	10µM	0	0
CC1CCc2nn(CC(=O)NC3CCCC(C)C3C)cc2C1 (stereo unspecified)	0	0	14µM	0	0	0
Cc1cc(N2C(=O)C=CC2=O)c([N+](=O)[O-])cc1C	0	0	2.8µM	0.79µM	-	0
COC(=O)c1cc2c(C)cc3ccc(C)cn3c-2c1C(=O)OC	10µM	0	0	25µM	0	0
COC(=O)C1=C(C(=O)OC)[C@@H]2N(Cc3ccccc3)c3ccccc3[C@@]23C[C@@H](C(=O)OC)N(C(=O)NCc2ccccc2)C3=C1	0	-	0	0	-	-
COc1ccc(Nc2c3c(c(C#N)c4nc5ccccc5n24)CCC3)cc1	0	0	1.26µM	?	0	0
C[C@H]1C2=C3C(C[C@H]4C(=O)N(c5ccccc5)C(=O)[C@H]4[C@H]3[C@@]3(Cc4ccccc4)C(=NCCc4c[nH]c5ccccc45)OC(=O)N3C2=O)[C@H]2C(=O)N(c3ccccc3)C(=O)[C@H]21 (stereo partly specified)	0	-	0	0	-	0
COC(=O)c1ccc(C(NC(=O)OCc2ccccc2)/C(C)=C/[C@@H](C)C(=O)NCc2nn(-c3ccccc3)nc2C)cc1 (stereo partly specified)	0	-	0	?	-	0
O=C1c2ccccc2-c2onc3ccc(N4CCCC4)c1c23	0	-	-	22µM	-	-
CC(C)(C)c1ccc(OCCn2cc(C(=O)c3ccco3)c3ccccc32)cc1	-	-	-	-	0	-
Cc1cc(/C=C2\NC(=S)NC2=O)c(C)n1-c1cccnc1	-	-	-	0	-	-
C[C@@H]1/C=C\CC(=O)OC[C@H]2O[C@@H](C=C[C@@H]2O)[C@H](C)/C=C\CC(=O)OC1	-	-	-	0[13.5 µM]	-	-
SMILES	IMPase Li cell	PNC inhibitor	HPGD inh	ALDH1A1 block	IMPase cell inh	12-hLO inh
COc1cc(/C=N/NC(=O)c2ccc(CN(C)S(=O)(=O)c3ccc(C)cc3)cc2)ccc1O	0	-	-	0	-	-
O=[N+]([O-])c1ccc(O)c(NC(=S)Nc2ccccc2)c1	0	0	?	22µM	0	0
O=C(c1cccc(F)c1)N1CCC2(CCCN(C(c3ccccc3)c3ccccc3)C2)CC1	0	-	0	?	-	0
S=c1[nH]nc(CNc2cccc(Cl)c2)o1	0	-	-	32µM	-	-
CC(C)C(C)NC(=O)CSc1nc2scc(-c3ccco3)c2c(=O)n1-c1ccccc1 (stereo unspecified)	0	0	?	7.94µM	0	?
N#CC(=C1CCCC1)c1nc(-c2ccccc2)cs1	0	0	0	0	0	0
